Compounds with a hit are over-represented: about 2.4% of the library has one in this group of screens.
POLK inh – inhibitors of human DNA polymerase kappa; AID 588579; Q9UBT6; Potency, µM (series often up to 107 µM), for inactives: top-dose activity, negative = inhibition, most hits filed as inhibitors; purified Pol kappa, fluorescent DNA synthesis assay, 10 min; 400,000 tested, 0.53% active; note: % is set by controls: 0 for no effect and ±100 for the full control effect
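Kinetic fluorescence screen: compound preincubated 15 min RT with 10 nM enzyme; 50 nM substrate (final) initiates; reads at 0/10 min.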
WRN helicase inh – WRN helicase (human) inhibition. Q14191. WRN helicase unwinding, fluorescent forked duplex, kinetic. Potency, µM (series often up to 114 µM), without a hit: at the top dose activity change, negative = inhibition, actives largely listed as inhibitors. 360,000 tested, 0.46% active. AID 651768; note: % is set by controls: 0 for no effect and ±100 for the full control effect; nearly all actives have a fitted effect of over 55% in size
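Primary qHTS, 1536-well format. 20 nM WRN + compound, 15 min RT; start with 100 nM forked fluorophore/quencher duplex, 2 mM ATP (final); kinetic read ex 525/em 598 nm.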
Pol beta inh – inhibitors of human DNA polymerase beta; Pol beta primer extension/strand displacement, fluorescence kinetic; Potency, µM (titrated, usually from 114 µM), without a hit: top-dose activity change, negative = inhibition, hits mostly inhibitors; AID 485314; 340,000 tested, 1.3% active; P06746; note: % is set by controls: 0 for no effect and ±100 for the full control effect
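Enzyme-only controls used 10 nM Pol beta; buffer lacking enzyme served as negative control. Compound preincubated 15 min, then 50 nM substrate added; 0 and 10 min reads at room temperature.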
FEN1 inhibitor – blocks human flap endonuclease 1; P39748; Potency, µM (doses to about 114 µM), without a hit: at the top dose activity change, negative = inhibition, usual class: inhibitors; 390,000 tested, 0.35% active; Recombinant FEN1 flap cleavage, fluorescence, 15 min; AID 588795; note: % is set by controls: 0 for no effect and ±100 for the full control effect; nearly all actives have a fitted effect of over 65% in size
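Enzyme 10 nM, 15 min RT preincubation with compound; start with substrate 50 nM final; reads at 0 and 15 min; qHTS titration, four-parameter Hill fit.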
POLI inh – inhibitors of human DNA polymerase iota | 390,000 tested, 1% active | Pol iota fluorescent replication assay, 10 min | AID 588590 | Potency, µM (titrated, usually from 115 µM), without a hit: at the highest dose activity, negative = inhibition, actives largely listed as inhibitors
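Fluorescent replication assay read twice, at 0 min and 10 min after adding 50 nM (final) substrate. Enzyme (10 nM) and compounds were first incubated 15 min at room temperature; enzyme-free buffer wells were negative controls.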
Pol eta inh – blocks human DNA polymerase eta activity. Q9Y253. recombinant Pol eta, fluorescent DNA replication assay. Potency, µM (doses to about 114 µM), for the others: at the top dose activity change, negative = inhibition, usual class: inhibitors. 390,000 tested, 1.2% active. AID 588591; note: % is set by controls: 0 for no effect and ±100 for the full control effect
Target sequence (Q9Y253 whole entry, looked up): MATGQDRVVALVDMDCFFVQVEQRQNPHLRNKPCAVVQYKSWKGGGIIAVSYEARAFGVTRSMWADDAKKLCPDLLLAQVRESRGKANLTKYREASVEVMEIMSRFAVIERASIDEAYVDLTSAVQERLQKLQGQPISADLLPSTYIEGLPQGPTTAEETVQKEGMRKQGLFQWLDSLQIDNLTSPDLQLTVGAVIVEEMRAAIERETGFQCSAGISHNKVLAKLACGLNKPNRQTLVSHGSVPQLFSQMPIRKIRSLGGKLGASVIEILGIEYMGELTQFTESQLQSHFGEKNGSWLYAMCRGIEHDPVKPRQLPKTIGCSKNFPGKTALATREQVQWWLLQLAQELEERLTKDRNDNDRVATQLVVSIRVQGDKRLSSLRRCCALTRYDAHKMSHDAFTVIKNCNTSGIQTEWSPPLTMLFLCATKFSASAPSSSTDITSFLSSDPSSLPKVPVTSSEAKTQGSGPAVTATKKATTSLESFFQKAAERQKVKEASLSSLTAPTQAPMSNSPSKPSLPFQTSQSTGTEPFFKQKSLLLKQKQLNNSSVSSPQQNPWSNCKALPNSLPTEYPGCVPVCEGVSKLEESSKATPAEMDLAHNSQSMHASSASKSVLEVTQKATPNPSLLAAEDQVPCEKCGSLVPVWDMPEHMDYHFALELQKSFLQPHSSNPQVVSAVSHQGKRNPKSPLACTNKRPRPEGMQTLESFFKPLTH
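Pol eta (10 nM) was preincubated with compounds for 15 min at room temperature, after which fluorescent replication substrate (50 nM final) was added to start the reaction. Fluorescence was read kinetically at 0 and 10 min.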
Starred values were filed as active, the others as inactive; [ ] = another dose, or the depositor's remark. Calls come from the whole dose curve; as a rule, active = well fitted curve in the direction sought with a large enough effect; inconclusive = small, poorly fitted or top-dose-only effect, or another doubt; inactive = no such curve, though single readings can be large; an effect the other way counts as inactive or inconclusive. Potency is the fitted concentration of half-maximal effect.

For COc1cc([N+](=O)[O-])cc([N+](=O)[O-])c1N the results were POLK inh -2%, FEN1 inhibitor 9% and POLI inh 21%.
Screening CCOC(=O)c1cc(C)sc1/N=C/C1C(=O)NC(=S)NC1=O returned POLK inh -26%, WRN helicase inh 50µM*, Pol beta inh -18%, FEN1 inhibitor -9%, POLI inh inconclusive and Pol eta inh 12%.
For O=C(O)c1ccc2c(c1)C1C(Cl)C(Sc3ccccc3[N+](=O)[O-])CC1C(c1cccc([N+](=O)[O-])c1)N2 (centres undefined) the results were POLK inh 50µM*, WRN helicase inh inconclusive, Pol beta inh inconclusive, FEN1 inhibitor inconclusive, POLI inh inconclusive and Pol eta inh 22µM*.
CC[C@@]1(O)C(=O)OCc2c1cc1n(c2=O)-c2cc3ccccc3nc2C1 was read as POLK inh 5%[60.1 µM].
`O=C(O)CCn1cc(C=C2C(=O)NC(=S)NC2=O)c(-c2cccc(Cl)c2)n1` gave POLK inh -35%, WRN helicase inh 45µM*, Pol beta inh -17%, FEN1 inhibitor -5%, POLI inh 64% and Pol eta inh inconclusive.
COc1cc(N2CCOCC2)ccc1/C=C1\C(=O)NC(=O)N(Cc2cccs2)C1=O was read as POLK inh -6%, WRN helicase inh 50µM*, Pol beta inh 16%, FEN1 inhibitor -13%, POLI inh inconclusive and Pol eta inh -16%.
CC(C)CC(=O)Nc1ccc(C(=O)Cn2c(=O)oc3ccccc32)cc1 was read as POLK inh -7%, WRN helicase inh 4%, Pol beta inh 20µM*, FEN1 inhibitor -10%, POLI inh inconclusive and Pol eta inh 0%.
For COc1ccc(/C=C2/C(=O)NC(=O)N(Cc3ccco3)C2=O)cc1 the results were Pol beta inh 10µM*.
CC(C)CN(CC(C)C)c1ccc(C=C2C(=O)NC(=S)NC2=O)cc1[N+](=O)[O-] was read as POLK inh inconclusive, WRN helicase inh 56µM*, Pol beta inh 50µM*, FEN1 inhibitor -5%, POLI inh 18µM* and Pol eta inh 25µM*.
Screening COc1cc(N2CCOCC2)ccc1/C=C1\C(=O)NC(=O)N(Cc2ccc3c(c2)OCO3)C1=O returned POLK inh -12%, WRN helicase inh 50µM*, Pol beta inh -8%, FEN1 inhibitor -14%, POLI inh 98% and Pol eta inh -10%.
N#C/C(=C/c1ccc(O)c(O)c1)C(N)=S was read as POLK inh 1.7µM*.
`ClC1=C(Cl)C(Cl)=C(Cl)C1=C/C=C/c1ccccc1` gave POLK inh inconclusive, WRN helicase inh -6%[57.1 µM], Pol beta inh inconclusive, FEN1 inhibitor 7%, POLI inh 45µM* and Pol eta inh inconclusive.
O=C(NCCc1ccccc1)[C@@H]1CC=C[C@@H]2CCN(Cc3ccc(Cl)c(Cl)c3)C(=O)[C@@H]21 was read as POLK inh -16%, WRN helicase inh -2%, FEN1 inhibitor inconclusive, POLI inh 15% and Pol eta inh -23%.
Screening CC(C)(C)OC(=O)C(Br)CCBr (centres undefined) returned POLK inh 12%[60.1 µM].
`Cc1cc(N2CCOCC2)ccc1/C=C1\C(=O)NC(=O)N(c2ccccc2)C1=O` gave POLK inh -5%, WRN helicase inh -6%, Pol beta inh -18%, FEN1 inhibitor 5%, POLI inh -20% and Pol eta inh -7%.
O=[N+]([O-])c1cc(-c2ccc([As](=O)(O)O)cc2)ccc1[As](=O)(O)O was read as Pol beta inh 20µM*.
`O=C1c2ccccc2C(=O)N1SC1CCCCC1` gave POLK inh 10%, WRN helicase inh 50µM*, Pol beta inh 2%, FEN1 inhibitor -5%, POLI inh inconclusive and Pol eta inh -11%.
COc1ccc(-n2c(O)c(/C=C3\C=Nc4ccc(Br)cc43)c(=O)[nH]c2=O)c(OC)c1 was read as POLK inh -15%, WRN helicase inh -13%[11.6 µM], Pol beta inh 20%, FEN1 inhibitor inconclusive, POLI inh inconclusive and Pol eta inh 79µM*.
For O=CN1CCCCC1C1CC[C@H]2CCCCN2C1 (some centres undefined) the results were POLK inh -13%[19.4 µM].
Screening COc1cc2c(cc1OC)-c1c(OC)c(OC)cc3c1[C@H](C2)[N+](C)(C)CC3 returned POLK inh -35%, WRN helicase inh -7%, Pol beta inh 50µM*, FEN1 inhibitor -22%, POLI inh inconclusive and Pol eta inh -1%.
Screening O=C(CSc1nnc(NC(=O)C2CCCCC2)s1)NCc1ccco1 returned POLK inh -4%, WRN helicase inh -27%, Pol beta inh 6%, FEN1 inhibitor -2%, POLI inh 41% and Pol eta inh -20%.
Screening CCOc1cc(C=C2C(=O)NC(=O)NC2=O)ccc1OS(=O)(=O)c1ccccc1 returned POLK inh -27%, WRN helicase inh 45µM*, Pol beta inh 8%, FEN1 inhibitor -11%, POLI inh -63% and Pol eta inh -8%.
Screening O=c1[nH]c(=S)n(Cc2ccco2)c(O)c1C=NCc1cccs1 returned POLK inh 50µM*, WRN helicase inh inconclusive, Pol beta inh 13µM*, FEN1 inhibitor -12%, POLI inh 22µM* and Pol eta inh 22µM*.
COc1ccc(NCC(=O)N2CCCC2)cc1Cl was read as POLK inh 2%, WRN helicase inh 12%, Pol beta inh 26%, FEN1 inhibitor 3%, POLI inh 172% and Pol eta inh 1%.
O=c1[nH]c(=O)n(-c2ccc(F)cc2)c(O)c1/C=C1\C=Nc2ccccc21 was read as POLK inh inconclusive, WRN helicase inh inconclusive, Pol beta inh 17%, FEN1 inhibitor -3%, POLI inh 7.9µM* and Pol eta inh 89µM*.
`Cn1cc(/C=C2\C(=O)NC(=O)N(c3ccccc3)C2=O)c2ccccc21` gave POLK inh -19%, WRN helicase inh -12%[11.6 µM], Pol beta inh -7%, FEN1 inhibitor -2%, POLI inh inconclusive and Pol eta inh 25µM*.
CN(C)c1ccc(/C=C/C=C2/C(=O)NC(=O)N(c3ccccc3)C2=O)cc1 was read as POLK inh -24%, WRN helicase inh 18µM*, Pol beta inh 1%, FEN1 inhibitor inconclusive, POLI inh inconclusive and Pol eta inh inconclusive.

Assay outcomes (PubChem BioAssay)
